Compound activity deposited in PubChem BioAssay by National Center for Advancing Translational Sciences (NCATS).
HEK293 tox: cytotoxic in the GLP-1 receptor inverse agonist counter-screen | Potency, µM (doses to about 38.3 µM), most hits filed as inhibitors | HEK293 cAMP-luciferase reporter cells, luminescence, 24 h | 0.13% of 410,000 active | AID 624418;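 further: loss of luciferase light is scored as toxicity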
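Quantitative HTS format, 1536 wells, 200 cells/uL seeded. Compounds: 23 nL, 24 h, 37 °C. Detection: luciferase reagent, luminescence at 12 min RT; decreased signal taken as cytotoxic.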
GLP1R ag: agonists of human GLP-1 receptor; AID 624172; P43220; 0.007% of 380,000 active; HEK293 GLP-1R CRE-luciferase, luminescence, 4-6 h; cells express a hypersensitive GLP-1R form; Potency, µM (top dose mostly 45.6 µM), actives largely listed as activators
Target sequence (P43220 whole entry, looked up): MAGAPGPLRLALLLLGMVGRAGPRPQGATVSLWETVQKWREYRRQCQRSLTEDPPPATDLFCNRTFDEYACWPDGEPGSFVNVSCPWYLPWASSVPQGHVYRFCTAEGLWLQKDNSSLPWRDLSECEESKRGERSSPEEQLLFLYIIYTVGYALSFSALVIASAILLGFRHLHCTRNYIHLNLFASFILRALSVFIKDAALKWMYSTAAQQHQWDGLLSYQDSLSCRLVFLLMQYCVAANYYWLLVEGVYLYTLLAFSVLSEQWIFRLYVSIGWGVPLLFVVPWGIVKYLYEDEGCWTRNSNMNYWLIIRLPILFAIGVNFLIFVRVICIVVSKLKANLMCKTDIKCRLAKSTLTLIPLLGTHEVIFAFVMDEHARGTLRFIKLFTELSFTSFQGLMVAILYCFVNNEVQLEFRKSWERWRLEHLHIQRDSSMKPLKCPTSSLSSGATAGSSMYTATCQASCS
BRCA1 expr act: BRCA1 expression activation; AID 624202; MCF7-BRCA1-FFLuc reporter, luminescence, 48 h; response scale: scaled: vehicle 0%, 10 µM genistein 100%; 1.1% of 380,000 active; Potency, µM (highest dose often 46.1 µM), usual class: activators; further: nearly all actives have a fitted effect of over 80% in size
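MCF7-BRCA1-FFLuc cells, 2000/well in phenol-red-free MEM, attached 2 h then treated 48 h at 37 C. Luciferase luminescence read 15 min after reagent; normalized to genistein maximum activation (10microM) and DMSO, concentration-response fitted.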
GLP-1R inv ag: GLP-1 receptor (human) inverse agonism | P43220 | 1.6% of 410,000 active | HEK293 GLP-1R CRE-luciferase, luminescence, 24 h; GLP-1R form is constitutively active | Potency, µM (series often up to 38.3 µM), actives largely listed as inhibitors; further: nearly all actives have a fitted effect of over 55% in size
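Seeding at 200 cells/uL, 12 h culture, 24 hr compound treatment, then luciferase reagent and a luminescence read; cells are HEK293 stably expressing a constitutively active GLP-1R plus cAMP-responsive luciferase.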
Integrin act MD: integrin-mediated muscular dystrophy alleviation activation | AID 624291 | 0.064% of 350,000 active | alpha7betagal myoblasts, beta-gal FDG fluorescence, 48 h | Potency, µM (series often up to 38.3 µM), usual class: activators; further: nearly all actives have a fitted effect of over 60% in size
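Alpha7betagal+/- myoblasts (passage 13) were plated 16-24 hr, then exposed to compounds (1:260 dilution of DMSO stock) for 48 hours at 37C. After MPER lysis, β-galactosidase reporter activity was read as FDG fluorescence (ex 480/em 540) after 30 minutes.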
Large screens that a line does not name were inactive. Most compounds without a hit are left out; they make up all but 2.7% or so of the library. The call rests on the fitted dose curve; in most records, active means well fitted curve in the direction sought with a large enough effect; inconclusive means small, poorly fitted or top-dose-only effect, or another doubt; inactive means no such curve, though single readings can be large; an effect the other way counts as inactive or inconclusive.

COc1ccc(S(=O)(=O)N2CCC(c3cc(-c4cccc5ccccc45)n[nH]3)CC2)cc1	GLP-1R inv ag inconclusive
Cc1[nH]c2ccccc2c1C(=O)CSc1ccc(Cl)cc1	none
C#CCN(C)CC/C=C1\c2ccccc2CSc2ccccc21	GLP-1R inv ag 4.47µM
Cc1cc(SCC(=O)NCC(c2cccs2)N2CCOCC2)c(C)cc1Br (stereo not given)	GLP-1R inv ag 11.2µM
O=C(Nc1ccc(Br)cc1)c1ccc(F)c(S(=O)(=O)N2CCc3ccccc32)c1	GLP-1R inv ag 4.5µM (no result: GLP1R ag, BRCA1 expr act, Integrin act MD)
Cc1ccccc1OCCn1cc(C(=O)c2ccco2)c2ccccc21	GLP-1R inv ag inconclusive (no result: GLP1R ag, BRCA1 expr act, Integrin act MD)
Cc1nc2cc(NC(=O)NCc3ccco3)ccc2n1C	BRCA1 expr act 11µM
CCOc1ccc(CCNC(=O)CSc2nc3ccccc3nc2Cc2ccc(C)cc2)cc1OCC	none (no result: GLP1R ag, BRCA1 expr act, Integrin act MD)
CC(O)CN(C)CC/C=C1/c2ccccc2CSc2ccccc21 (stereo not given)	GLP-1R inv ag inconclusive
C=CCn1c(-c2ccc(OC)cc2)nc2ccccc21	BRCA1 expr act 10µM, GLP-1R inv ag inconclusive
COC(=O)c1sccc1NC(=O)CSc1ccccc1NS(=O)(=O)c1ccccc1Cl	GLP-1R inv ag inconclusive
O[C@H]1C[C@H](c2ccccc2)N(CC2CCCCC2)C[C@@H]1n1cc(C2CC2)nn1	HEK293 tox inconclusive, GLP-1R inv ag 10µM
O=C(C[n+]1cccc(Br)c1)c1cc(Cl)ccc1Cl	none (no result: HEK293 tox, GLP1R ag, GLP-1R inv ag, Integrin act MD)
Cc1ccc(C)c(N2C(=O)N(C)c3ccccc3S2(=O)=O)c1	GLP-1R inv ag inconclusive (no result: Integrin act MD)
CCCCNc1ccc(C(F)(F)F)cc1S(=O)(=O)NCCc1ccc(F)cc1	GLP-1R inv ag inconclusive
COc1ccc(-c2nc(C)c(CCNC(=O)C(=O)Nc3ccccc3OC)s2)cc1	none (no result: Integrin act MD)
CC(C)(C)n1ncc2c(=O)n(CC(=O)c3ccccc3)cnc21	BRCA1 expr act 12.6µM
COc1cc(-c2nnc(SCC3(c4ccc(Br)cc4)OCCO3)o2)cc(OC)c1OC	GLP-1R inv ag 4µM
C/C(=N\OCC(=O)Nc1ccccc1C(=O)O)c1cccs1	BRCA1 expr act 11µM
c1ccc(-c2nnc(-c3ccncc3)o2)cc1	BRCA1 expr act 11µM
CCOC(=O)c1ccc2[nH]c3c(c2c1)CCCC3C(=O)OCC (stereo not given)	GLP-1R inv ag 5µM
CCCn1c(=O)c2sccc2n2c(CCCC(=O)NCCc3ccc(Cl)cc3)nnc12	none (no result: GLP1R ag, BRCA1 expr act, Integrin act MD)
COc1ccc(CCNC(=O)c2ccc(Cl)cc2)cc1	GLP-1R inv ag inconclusive
CCN(CC)c1nc(OCCNC(=O)Nc2ccccc2)nc(N(CC)CC)n1	HEK293 tox inconclusive, GLP-1R inv ag 5.01µM
c1coc(-c2nc3cc4ccccc4cc3nc2-c2ccco2)c1	none (no result: HEK293 tox, GLP1R ag, GLP-1R inv ag, Integrin act MD)
O=C(/C=C/c1cnc2ccccc2n1)NC12CC3CC(CC(C3)C1)C2	GLP-1R inv ag 2.5µM
CCCN1C(=O)c2ccccc2NC1c1ccc(OC)c(CSc2ccccn2)c1 (stereo not given)	GLP-1R inv ag 12.6µM, Integrin act MD inconclusive
O=C(c1ccc2c3n(nc2c1)-c1ccccc1CO3)N1CCOCC1	BRCA1 expr act inconclusive
Cc1ccc(S(=O)(=O)CC(O)COc2ccccc2C#N)cc1 (stereo not given)	none
COc1ccccc1CNC(=O)CN1C(=O)CSc2ccc(S(=O)(=O)N(C)C)cc21	none (no result: GLP1R ag, Integrin act MD)
CC(=O)N1CCN(Cc2nc(C(c3ccccc3)c3ccccc3)no2)CC1	none
CC1CCN(C(=O)COC(=O)c2c[nH]c3ccccc23)CC1	BRCA1 expr act 7.1µM, GLP-1R inv ag inconclusive
COC(=O)c1cc(NC(=O)c2cc(C(C)(C)C)nn2Cc2ccc(F)cc2)ccc1N1CCOCC1	GLP-1R inv ag 3.55µM
CCOC(=O)c1ccc(NC(=O)N2CCOc3ccccc32)cc1	none (no result: GLP1R ag, BRCA1 expr act, Integrin act MD)
Cc1cc(C)nc(SCC(=O)c2ccc(O)c(O)c2)n1	none
CC(=O)O[C@@H]1C(=O)O[C@H]2[C@@H]1OC(=O)[C@@H]2OC(C)=O	none (no result: HEK293 tox, BRCA1 expr act, GLP-1R inv ag, Integrin act MD)
C(=C\c1c[nH]c2ccccc12)/c1ccc2ccccc2n1	none (no result: HEK293 tox, GLP1R ag, GLP-1R inv ag, Integrin act MD)
COc1ccccc1N1C(=O)S/C(=C\c2cc(C)n(C)c2C)C1=O	BRCA1 expr act 5.62µM
CC(=O)Nc1ccc(NC(=O)Nc2cccc3ccccc23)cc1	none
Cc1ccc(C)c(-c2[nH]ncc2CN2CCCC(CO)(Cc3ccccc3C)C2)c1 (stereo not given)	HEK293 tox inconclusive, GLP-1R inv ag 10µM
COc1ccccc1N1C(=O)S/C(=C\c2ccc(C)s2)C1=O	none
COc1cc(NC(=O)Cc2c(C(=O)O)c(C)cn2C)cc(OC)c1	none (no result: GLP1R ag, BRCA1 expr act, Integrin act MD)
O=C(Nc1nc(-c2cccc([N+](=O)[O-])c2)cs1)C(c1ccccc1)c1ccccc1	GLP-1R inv ag 1.58µM
O=c1c2sc3ccccc3c2n(Cc2ccccc2)c(=O)n1CCc1ccccc1	none (no result: Integrin act MD)
COc1ccc(NCc2nc3ccccc3n2C)cc1	BRCA1 expr act 3.98µM
CCO[C@@H]1OC(C(=O)N2CCN(Cc3ccc4c(c3)OCO4)CC2)=C[C@H](C2CCCCC2)[C@H]1CCCO	GLP-1R inv ag 11.2µM
CCOc1ccc(NC(=O)CN(C)C(=O)c2cn(-c3ccc(F)cc3)nc2-c2cccc(OC)c2)cc1OCC	GLP-1R inv ag 4.47µM
O=[N+]([O-])/C=C\c1ccc(N2CCOCC2)cc1	HEK293 tox inconclusive, GLP-1R inv ag 11µM
Cc1nc(C(=O)NNC(=O)c2c(-c3c(Cl)cccc3Cl)noc2C)cs1	HEK293 tox 8.9µM, GLP-1R inv ag 5.6µM
COc1ccc(OCc2cc(C(=O)N(C)Cc3cc(C)no3)no2)c(Cl)c1	BRCA1 expr act 4µM, GLP-1R inv ag inconclusive
CONC(=O)C1CCN(C(=O)OCc2ccccc2)CC1	BRCA1 expr act 14.1µM
CC(=O)c1cccc(NC(=O)c2cc(-c3ccc(F)cc3)on2)c1	none
Cc1ccc(S(=O)(=O)c2ccc(Oc3cccc(C)c3)cc2)cc1	GLP-1R inv ag 10µM
O=C(Nc1ccc(Br)cc1F)C1CCN(c2nc3ccccc3[nH]2)CC1	none (no result: GLP1R ag, BRCA1 expr act, Integrin act MD)
O=C(Nc1nccs1)c1cc(-c2ccccc2)nc2ccccc12	GLP-1R inv ag 5.01µM
Cc1nn(Cc2ccc(Cl)cc2Cl)c(C)c1NC(=O)NC12CC3CC(CC(C3)C1)C2	GLP-1R inv ag 5µM
Cc1cccc(NC(=S)N=Nc2c(O)[nH]c3ccccc23)c1	HEK293 tox 10µM, GLP-1R inv ag 10µM
COc1ccc(CC(=O)N2CCC(Nc3nc4ccccc4n3Cc3ccc(F)cc3)CC2)cc1	GLP-1R inv ag 8.9µM
